Drawing on ChEMBL document CHEMBL1961873, “Compounds: GSK PKIS; Assays: Nanosyn kinase panel” (2012), this text covers inhibition for 14 compounds.

In assay [1] the test system is Epidermal growth factor receptor (Homo sapiens), P00533 [T790M]. Particulars: at 1 µM.
In assay [2] the test system is Epidermal growth factor receptor (Homo sapiens), P00533 [L858R,T790M]. Particulars: at 0.1 µM.
For assay [3] the test system is unchanged. To be noted: at 1 µM.
Assay [4] deals with Ephrin type-A receptor 2 (Homo sapiens) (UniProt P29317). Particulars: at 0.1 µM.
For assay [5] the target is unchanged. Particulars: at 1 µM.
The target of assay [6] is T1, Ephrin type-A receptor 3 (Homo sapiens) (UniProt P29320).
T1 sequence (whole entry): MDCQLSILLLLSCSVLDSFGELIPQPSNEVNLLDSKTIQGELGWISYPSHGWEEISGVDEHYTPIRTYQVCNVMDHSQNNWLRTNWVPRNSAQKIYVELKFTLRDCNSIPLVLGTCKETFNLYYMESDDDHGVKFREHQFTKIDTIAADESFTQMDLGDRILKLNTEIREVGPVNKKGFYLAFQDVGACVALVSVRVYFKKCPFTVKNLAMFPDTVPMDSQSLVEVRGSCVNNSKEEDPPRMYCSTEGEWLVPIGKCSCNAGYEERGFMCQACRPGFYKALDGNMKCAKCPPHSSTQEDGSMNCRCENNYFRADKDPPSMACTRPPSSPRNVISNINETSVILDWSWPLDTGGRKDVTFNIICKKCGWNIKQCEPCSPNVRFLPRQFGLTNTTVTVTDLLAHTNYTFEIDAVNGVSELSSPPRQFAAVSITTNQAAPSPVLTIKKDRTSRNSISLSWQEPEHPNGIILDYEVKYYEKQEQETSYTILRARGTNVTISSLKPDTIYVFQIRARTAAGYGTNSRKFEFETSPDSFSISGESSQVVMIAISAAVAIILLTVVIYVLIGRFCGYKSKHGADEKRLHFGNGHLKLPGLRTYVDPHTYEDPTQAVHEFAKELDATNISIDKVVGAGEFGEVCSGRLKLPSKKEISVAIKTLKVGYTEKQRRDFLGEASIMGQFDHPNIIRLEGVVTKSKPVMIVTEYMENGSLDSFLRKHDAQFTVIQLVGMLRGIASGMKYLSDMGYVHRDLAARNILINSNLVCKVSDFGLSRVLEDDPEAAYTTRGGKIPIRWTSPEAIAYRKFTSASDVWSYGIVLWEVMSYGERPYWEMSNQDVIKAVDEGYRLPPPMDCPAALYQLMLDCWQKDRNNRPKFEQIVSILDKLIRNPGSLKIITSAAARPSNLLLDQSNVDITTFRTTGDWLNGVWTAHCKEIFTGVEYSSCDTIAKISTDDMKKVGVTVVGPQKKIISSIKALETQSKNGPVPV
To be noted: at 0.1 µM.

The target in assay [7] is T1, Ephrin type-A receptor 3 (Homo sapiens). To be noted: at 1 µM.
For assay [8], the target named is Ephrin type-A receptor 4 (Homo sapiens) (UniProt P54764). Particulars: at 0.1 µM.
For assay [9] the target is unchanged. Particulars: at 1 µM.
Assay [10] has as its target T2, Ephrin type-B receptor 2 (Homo sapiens) (UniProt P29323).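 Further: reported as mean inhibition of EPHB2, from the GSK PKIS dataset.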
T2 sequence (whole entry): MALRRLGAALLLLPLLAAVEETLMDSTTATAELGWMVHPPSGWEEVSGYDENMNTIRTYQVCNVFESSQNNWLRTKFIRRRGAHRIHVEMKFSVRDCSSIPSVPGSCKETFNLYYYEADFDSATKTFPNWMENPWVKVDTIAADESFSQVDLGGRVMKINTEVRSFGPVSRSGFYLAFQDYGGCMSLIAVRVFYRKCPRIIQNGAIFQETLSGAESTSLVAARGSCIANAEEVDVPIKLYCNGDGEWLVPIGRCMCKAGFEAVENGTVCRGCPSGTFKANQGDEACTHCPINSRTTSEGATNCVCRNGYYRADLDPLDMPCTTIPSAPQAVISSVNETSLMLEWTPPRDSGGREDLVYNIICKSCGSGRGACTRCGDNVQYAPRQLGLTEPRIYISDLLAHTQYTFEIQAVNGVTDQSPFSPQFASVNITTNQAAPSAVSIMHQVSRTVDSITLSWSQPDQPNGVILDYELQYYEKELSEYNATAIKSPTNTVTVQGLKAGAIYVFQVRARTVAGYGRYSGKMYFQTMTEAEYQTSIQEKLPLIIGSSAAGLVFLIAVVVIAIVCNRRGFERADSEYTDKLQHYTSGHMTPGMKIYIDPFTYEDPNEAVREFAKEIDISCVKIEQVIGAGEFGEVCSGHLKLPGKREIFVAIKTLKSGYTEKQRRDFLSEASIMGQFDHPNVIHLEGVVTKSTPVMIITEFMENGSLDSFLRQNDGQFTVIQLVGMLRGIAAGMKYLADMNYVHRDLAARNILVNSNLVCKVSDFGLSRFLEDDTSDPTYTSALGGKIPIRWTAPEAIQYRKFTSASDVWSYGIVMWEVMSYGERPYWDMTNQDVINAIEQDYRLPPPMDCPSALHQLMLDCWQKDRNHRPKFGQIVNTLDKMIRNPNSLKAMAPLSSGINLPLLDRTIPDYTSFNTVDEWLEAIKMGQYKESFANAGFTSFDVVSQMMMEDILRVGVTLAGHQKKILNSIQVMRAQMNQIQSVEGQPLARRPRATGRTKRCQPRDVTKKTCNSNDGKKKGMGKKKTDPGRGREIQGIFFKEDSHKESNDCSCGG
Particulars: at 0.1 µM.

SMILES strings stand for the structures.

Chain of Ephrin type-A receptor 2 (Homo sapiens) (P29317 whole entry): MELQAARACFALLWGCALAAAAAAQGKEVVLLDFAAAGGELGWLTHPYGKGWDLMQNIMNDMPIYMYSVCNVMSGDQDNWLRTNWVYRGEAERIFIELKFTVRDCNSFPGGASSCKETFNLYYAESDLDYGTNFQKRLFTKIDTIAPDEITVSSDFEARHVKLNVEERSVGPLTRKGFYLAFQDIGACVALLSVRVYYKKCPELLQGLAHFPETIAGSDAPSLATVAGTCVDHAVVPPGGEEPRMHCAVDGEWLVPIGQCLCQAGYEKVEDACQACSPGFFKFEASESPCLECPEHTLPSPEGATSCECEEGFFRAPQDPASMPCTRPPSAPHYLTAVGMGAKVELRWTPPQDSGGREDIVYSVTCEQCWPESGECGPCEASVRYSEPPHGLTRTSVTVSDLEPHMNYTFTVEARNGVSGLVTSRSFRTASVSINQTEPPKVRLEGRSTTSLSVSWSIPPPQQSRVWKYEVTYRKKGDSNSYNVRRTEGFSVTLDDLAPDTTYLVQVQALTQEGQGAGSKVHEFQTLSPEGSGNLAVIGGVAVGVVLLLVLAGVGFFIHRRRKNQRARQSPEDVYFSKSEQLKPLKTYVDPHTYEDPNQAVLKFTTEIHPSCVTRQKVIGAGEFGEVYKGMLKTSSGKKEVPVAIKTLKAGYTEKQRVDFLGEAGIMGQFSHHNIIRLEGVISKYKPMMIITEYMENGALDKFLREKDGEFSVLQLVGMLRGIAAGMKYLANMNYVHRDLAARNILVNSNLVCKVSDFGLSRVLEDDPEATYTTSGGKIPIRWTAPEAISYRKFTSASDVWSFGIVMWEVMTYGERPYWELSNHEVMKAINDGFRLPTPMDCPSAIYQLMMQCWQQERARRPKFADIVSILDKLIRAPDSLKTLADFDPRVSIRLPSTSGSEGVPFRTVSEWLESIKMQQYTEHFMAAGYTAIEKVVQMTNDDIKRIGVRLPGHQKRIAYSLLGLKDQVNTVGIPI
Chain of Ephrin type-A receptor 4 (Homo sapiens) (P54764 whole entry): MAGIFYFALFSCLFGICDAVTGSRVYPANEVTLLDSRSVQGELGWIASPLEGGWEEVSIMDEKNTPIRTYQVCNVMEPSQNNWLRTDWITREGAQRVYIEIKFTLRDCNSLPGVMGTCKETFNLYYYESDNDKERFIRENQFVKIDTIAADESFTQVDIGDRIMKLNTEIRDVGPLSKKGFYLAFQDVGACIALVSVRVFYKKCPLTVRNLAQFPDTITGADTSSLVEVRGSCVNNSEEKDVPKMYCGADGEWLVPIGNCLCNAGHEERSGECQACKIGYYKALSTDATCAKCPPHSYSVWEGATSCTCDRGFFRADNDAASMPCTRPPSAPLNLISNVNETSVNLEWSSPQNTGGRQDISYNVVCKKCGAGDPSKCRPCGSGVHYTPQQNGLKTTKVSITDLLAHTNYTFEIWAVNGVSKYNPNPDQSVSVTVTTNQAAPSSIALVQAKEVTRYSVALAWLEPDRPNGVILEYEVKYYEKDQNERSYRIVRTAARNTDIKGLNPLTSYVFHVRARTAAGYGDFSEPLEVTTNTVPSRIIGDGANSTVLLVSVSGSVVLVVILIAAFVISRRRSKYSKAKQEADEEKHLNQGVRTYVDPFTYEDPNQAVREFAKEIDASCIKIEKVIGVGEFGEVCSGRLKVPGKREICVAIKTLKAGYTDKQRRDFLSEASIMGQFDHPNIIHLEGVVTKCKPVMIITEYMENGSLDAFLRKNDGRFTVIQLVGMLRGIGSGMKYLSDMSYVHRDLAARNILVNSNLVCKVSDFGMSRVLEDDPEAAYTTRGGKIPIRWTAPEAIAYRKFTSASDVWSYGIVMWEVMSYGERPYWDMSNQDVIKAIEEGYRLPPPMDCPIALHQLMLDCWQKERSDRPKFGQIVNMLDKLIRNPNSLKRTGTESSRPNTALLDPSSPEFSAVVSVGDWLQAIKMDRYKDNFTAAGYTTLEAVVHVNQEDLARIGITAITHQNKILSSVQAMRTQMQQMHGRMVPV
Chain of Epidermal growth factor receptor (Homo sapiens), P00533 [T790M] (P00533 whole entry T790M): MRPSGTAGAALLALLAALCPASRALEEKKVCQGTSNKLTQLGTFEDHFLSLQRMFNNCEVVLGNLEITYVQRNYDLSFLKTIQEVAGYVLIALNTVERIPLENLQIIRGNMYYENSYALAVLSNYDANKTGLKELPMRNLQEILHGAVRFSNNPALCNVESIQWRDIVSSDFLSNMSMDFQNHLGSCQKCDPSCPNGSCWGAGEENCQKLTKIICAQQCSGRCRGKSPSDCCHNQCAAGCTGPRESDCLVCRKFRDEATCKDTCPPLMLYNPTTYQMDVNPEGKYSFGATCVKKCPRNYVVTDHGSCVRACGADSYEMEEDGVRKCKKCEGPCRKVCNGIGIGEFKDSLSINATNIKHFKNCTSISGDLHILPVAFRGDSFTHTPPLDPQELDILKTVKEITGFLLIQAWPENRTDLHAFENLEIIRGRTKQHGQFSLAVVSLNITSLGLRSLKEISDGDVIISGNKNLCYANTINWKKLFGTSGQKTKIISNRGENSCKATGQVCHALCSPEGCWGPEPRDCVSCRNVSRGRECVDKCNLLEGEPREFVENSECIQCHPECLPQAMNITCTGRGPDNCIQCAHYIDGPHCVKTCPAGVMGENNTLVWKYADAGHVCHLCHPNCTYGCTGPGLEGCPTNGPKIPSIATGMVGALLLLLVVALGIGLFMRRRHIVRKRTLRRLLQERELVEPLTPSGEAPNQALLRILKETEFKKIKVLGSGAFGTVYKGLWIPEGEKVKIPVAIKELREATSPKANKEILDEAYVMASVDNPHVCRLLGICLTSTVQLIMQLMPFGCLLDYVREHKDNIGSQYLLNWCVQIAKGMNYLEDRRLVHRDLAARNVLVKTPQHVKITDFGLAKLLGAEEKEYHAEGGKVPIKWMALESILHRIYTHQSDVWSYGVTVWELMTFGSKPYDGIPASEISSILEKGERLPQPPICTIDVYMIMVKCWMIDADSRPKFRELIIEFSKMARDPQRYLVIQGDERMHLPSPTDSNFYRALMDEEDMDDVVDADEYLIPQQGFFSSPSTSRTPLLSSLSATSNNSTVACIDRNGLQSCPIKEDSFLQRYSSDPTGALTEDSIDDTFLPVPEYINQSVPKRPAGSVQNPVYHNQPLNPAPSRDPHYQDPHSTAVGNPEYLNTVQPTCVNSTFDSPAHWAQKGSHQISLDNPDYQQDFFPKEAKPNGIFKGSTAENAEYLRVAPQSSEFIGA
Chain of Epidermal growth factor receptor (Homo sapiens), P00533 [L858R,T790M] (P00533 whole entry T790M/L858R, looked up): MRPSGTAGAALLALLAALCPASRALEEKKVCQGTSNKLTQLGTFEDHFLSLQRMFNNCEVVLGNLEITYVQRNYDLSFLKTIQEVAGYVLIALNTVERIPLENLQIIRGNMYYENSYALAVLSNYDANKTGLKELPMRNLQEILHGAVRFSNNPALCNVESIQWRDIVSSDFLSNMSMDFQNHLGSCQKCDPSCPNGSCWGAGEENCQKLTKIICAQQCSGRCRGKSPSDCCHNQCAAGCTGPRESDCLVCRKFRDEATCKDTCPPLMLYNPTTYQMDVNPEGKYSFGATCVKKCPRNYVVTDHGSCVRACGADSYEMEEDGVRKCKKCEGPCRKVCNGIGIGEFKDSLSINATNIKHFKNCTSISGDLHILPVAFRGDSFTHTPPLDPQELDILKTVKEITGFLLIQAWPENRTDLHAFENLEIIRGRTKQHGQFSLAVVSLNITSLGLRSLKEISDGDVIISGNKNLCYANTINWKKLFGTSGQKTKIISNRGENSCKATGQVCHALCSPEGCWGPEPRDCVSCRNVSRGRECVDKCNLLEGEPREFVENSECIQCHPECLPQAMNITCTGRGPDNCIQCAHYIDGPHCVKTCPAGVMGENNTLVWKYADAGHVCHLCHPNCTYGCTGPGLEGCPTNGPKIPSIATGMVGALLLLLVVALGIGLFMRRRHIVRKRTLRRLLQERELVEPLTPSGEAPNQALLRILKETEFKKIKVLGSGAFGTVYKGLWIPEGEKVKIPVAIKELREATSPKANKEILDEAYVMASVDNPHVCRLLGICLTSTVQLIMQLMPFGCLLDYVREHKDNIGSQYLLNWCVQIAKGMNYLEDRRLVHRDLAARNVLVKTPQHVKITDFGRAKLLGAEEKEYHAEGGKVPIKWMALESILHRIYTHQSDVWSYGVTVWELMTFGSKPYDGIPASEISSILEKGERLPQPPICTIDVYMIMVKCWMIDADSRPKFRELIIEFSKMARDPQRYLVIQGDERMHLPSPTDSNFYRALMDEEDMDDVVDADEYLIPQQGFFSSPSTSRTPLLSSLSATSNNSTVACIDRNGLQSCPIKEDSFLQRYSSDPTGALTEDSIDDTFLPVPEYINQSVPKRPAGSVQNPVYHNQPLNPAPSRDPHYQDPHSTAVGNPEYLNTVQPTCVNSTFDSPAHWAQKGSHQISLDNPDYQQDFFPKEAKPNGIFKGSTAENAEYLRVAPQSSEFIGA

For the compound `NS(=O)(=O)c1ccc(-c2ccc3c(NC(=O)C4CC4)n[nH]c3c2)cc1`, the inhibition is -0.38% in assay [1]; -1.39% in assay [2]; 1.78% in assay [3]; 3% in assay [4]; 1.18% in [5]; 2.34% in assay [6]. The inhibition in assay [7] turned out to be 2.31%; in [8], 4.83%; in assay [9], 1.43%; in assay [10] it was 7.57%.
As for `Cc1cc(-c2ccco2)cc(C)c1/C=C/c1cncc(-c2nn[nH]n2)c1`, the inhibition in assay [1] was 1.13%; in assay [2] it was -2.33%; in [3] it was 0.17%; in assay [4], 1.36%; in assay [5], 1.78%; in assay [6], -0.31%. The inhibition was 0.86% in assay [7], 1.64% in assay [8], 3.95% in assay [9] and -9.41% in assay [10].
In the case of `CCn1c(-c2nonc2N)nc2c(C#CCN)ncc(OCCCN)c21`, the inhibition in [1] is 5.94%; in assay [2] it was 3.07%; in [3] it was 5.28%; in [4], 5.32%; in assay [5], 1.78%; in assay [6] it was -2.35%. The inhibition was -1% in assay [7], -3.41% in assay [8], 3.82% in assay [9] and -6% in assay [10].
As to `Fc1ccc(-c2ncn(C3CCNCC3)c2-c2ccnc(Oc3ccccc3)n2)cc1`, the inhibition in [1] was 2.3%; in [2], -1.55%; in [3] it was 0.47%; in assay [4], -5.61%; in [5], -5.64%; in [6], -1.44%. In addition, the inhibition in [7] was -1.53%; in [8] it was 4.92%; in assay [9] it was 5.9%; in assay [10] it was 5.55%.
For `CCn1c(-c2nonc2N)nc2c(C#CC(C)(C)O)nc(O[C@@H](CN)c3ccccc3)cc21`, the inhibition was -1.37% in assay [1]; 0.5% in [2]; -1.45% in assay [3]; -2.73% in assay [4]; -4.53% in assay [5]; -1.47% in assay [6]. Also, the inhibition was -0.7% in assay [7], -1.14% in assay [8], -4.76% in assay [9] and -2.94% in assay [10].
For the compound `COc1cccc(COc2cc(-n3cnc4ccccc43)sc2C(N)=O)c1`, the inhibition in assay [1] was -0.01%; in [2], -1.88%; in assay [3], -1.62%; in assay [4] it was 1.52%; in assay [5], 1.85%; in assay [6], 2.67%. Also, the inhibition in assay [7] is -0.49%; in assay [8] it was -0.79%; in assay [9], 3.39%; in assay [10] it was -2.9%.
Take `NS(=O)(=O)c1ccc(N/C=C2\C(=O)Nc3ccc4ncsc4c32)cc1`: the inhibition in assay [1] was found to be 0.85%; in [2], 4.07%; in assay [3], 3.15%; in assay [4] it was 1.01%; in assay [5], 1.66%; in assay [6], 3.37%. Moreover, the inhibition was 6.86% in [7], 8.05% in [8], 22.4% in assay [9] and 9.09% in assay [10].
On to `CCn1c(-c2nonc2N)nc2c(C#CC(C)(C)O)ncc(OC[C@@H]3CCCN3)c21`, for which the inhibition in assay [1] was -0.11%; in assay [2], 4.31%; in assay [3], -0.19%; in [4] it was 1.83%; in assay [5], 0.02%; in [6], 0.32%. In addition, the inhibition in assay [7] is -1.12%; in assay [8], -0.1%; in [9], 2.58%; in [10] it was -7.23%.
Consider `NC(=O)c1sc(-n2cnc3cc(C(F)(F)F)ccc32)cc1OCc1ccccc1Br`, for which the inhibition in assay [1] was 0.23%; in assay [2], -0.11%; in assay [3] it was -0.24%; in assay [4], 2.18%; in assay [5], 0.32%; in assay [6], 3.31%. Further, the inhibition in assay [7] is 1.36%; in assay [8], 4.57%; in assay [9], 8.16%; in assay [10] it was -4.03%.
As to `COc1cc2c(cc1Nc1nc(Nc3ccsc3C(N)=O)c3cc[nH]c3n1)N(C(=O)CN(C)C)CCC2`, the inhibition in assay [1] is 55%; in assay [2] it was 29.8%; in assay [3] it was 77.5%; in assay [4], 1.21%; in assay [5], -1.44%; in assay [6], 1.88%. Further, the inhibition in assay [7] was -0.28%; in assay [8], 0.13%; in assay [9], 4.13%; in assay [10], -6.85%.
On to `COc1cccc(-n2ncc3c(N/N=C/c4ccncc4)ncnc32)c1`, for which the inhibition in assay [1] is 5.66%; in assay [2], 3.61%; in [3], 8.8%; in assay [4] it was 3.25%; in assay [5], 15.8%; in assay [6], 5.89%. Also, the inhibition in assay [7] is 6.97%; in assay [8], 11.1%; in assay [9] it was 35.5%; in assay [10], 8.96%.
On to `Nc1nonc1-c1nc2cnccc2n1C1CCCCC1`, for which the inhibition in [1] is -2.94%; in assay [2], -0.65%; in assay [3], -0.53%; in [4], -4.45%; in assay [5], -4.85%; in assay [6], -7.25%. In addition, the inhibition in [7] was -1.98%; in assay [8] it was -4.61%; in assay [9] it was -3.51%; in assay [10] it was -7.08%.
Consider `COc1cc(C=NNc2ncnc3c2cnn3Cc2ccccc2)ccc1O`, for which the inhibition is -3.25% in assay [1]; -1.62% in assay [2]; -0.48% in assay [3]; 15.6% in assay [4]; 32.4% in assay [5]; -4.93% in assay [6]. Also, the inhibition in assay [7] was 3.27%; in assay [8] it was 6.93%; in assay [9] it was 21.7%; in assay [10], -3.14%.
As to `CCn1c(-c2nonc2N)nc2c(C#CC(C)(C)O)ncc(OCC3CCNCC3)c21`, the inhibition in assay [1] is 3.59%; in assay [2], 2.99%; in assay [3], 3.17%; in [4], -2.64%; in [5], -3.81%; in assay [6], -0.49%. For the same compound, the inhibition in assay [7] was -1.92%; in [8], 7.43%; in assay [9], 7.66%; in assay [10], 1.63%.

In general, inhibition refers to the change of the read-out against control, counted positive when it falls.
